# Data published in paper PMC7862700, “An all-to-all approach to the identification of sequence-specific readers for epigenetic DNA modifications on cytosine”.
# Tests used:
# Assay in all cases: DAPPL (digital affinity profiling via proximity ligation, sequencing); 10 mM Tris-HCl pH 7.5, 50 mM NaCl, 1 mM DTT, 4% glycerol, room temperature, 30 min; GST-TFs on glutathione beads, 16-mer random dsDNA library, 0.1% formaldehyde crosslink after washing; high values mean tight binding
# FEV = target: T1, FEV (Homo sapiens, UniProt Q99581 1-238); conditions: protein: recombinant; tags: N-terminal GST; dsDNA, one strand shown
# T1 sequence: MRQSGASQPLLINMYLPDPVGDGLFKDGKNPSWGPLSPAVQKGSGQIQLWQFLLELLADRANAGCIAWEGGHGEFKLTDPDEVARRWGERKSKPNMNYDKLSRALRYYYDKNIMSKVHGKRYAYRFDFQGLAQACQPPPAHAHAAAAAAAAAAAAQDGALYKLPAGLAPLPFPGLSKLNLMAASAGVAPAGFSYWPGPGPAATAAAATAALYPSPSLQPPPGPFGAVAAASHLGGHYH
# How it was run: (§1)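 After expression in yeast as GST fusions, human transcription factors were bound to glutathione beads, DNA-barcoded and mixed with a tag-only sample. The pools were incubated with 200 nmole of a 16-mer random double-stranded DNA library in Tris/NaCl/DTT/glycerol buffer (30 min, room temperature), washed and crosslinked with 0.1% formaldehyde. Proximity ligation with BsaI/T4 ligase ran for 1 h at 37 °C, before PCR amplification and sequencing on an Illumina NextSeq500. Binding signal is a hexamer's read frequency for a factor divided by its frequency for the tag-only sample.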
# ETV5 = ETV5 (Homo sapiens, UniProt P41161 1-510); conditions: protein: recombinant; tags: N-terminal GST; dsDNA, one strand shown
# How it was run: as §1
# HSF1 = HSF1 (Homo sapiens, UniProt Q00613 1-529); conditions: protein: recombinant; tags: N-terminal GST; chain copies: 3; dsDNA, one strand shown
# How it was run: as §1
# SPIC = target: T2, SPIC (Homo sapiens, UniProt Q8N5J4 1-248); conditions: protein: recombinant; tags: N-terminal GST; dsDNA, one strand shown
# T2 sequence: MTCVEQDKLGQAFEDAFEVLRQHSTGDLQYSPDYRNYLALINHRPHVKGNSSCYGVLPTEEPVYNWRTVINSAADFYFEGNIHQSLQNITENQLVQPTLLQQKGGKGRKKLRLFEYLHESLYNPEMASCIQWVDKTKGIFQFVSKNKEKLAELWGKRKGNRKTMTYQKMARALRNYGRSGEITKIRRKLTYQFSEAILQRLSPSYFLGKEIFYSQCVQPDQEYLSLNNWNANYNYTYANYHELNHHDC
# How it was run: as §1
# ELF4 = ELF4 (Homo sapiens, UniProt Q99607 1-663); conditions: protein: recombinant; tags: N-terminal GST; dsDNA, one strand shown
# How it was run: as §1
# ELK4 = target: T3, ELK4 (Homo sapiens, UniProt P28324-2 1-405); conditions: protein: recombinant; tags: N-terminal GST; dsDNA, one strand shown
# T3 sequence: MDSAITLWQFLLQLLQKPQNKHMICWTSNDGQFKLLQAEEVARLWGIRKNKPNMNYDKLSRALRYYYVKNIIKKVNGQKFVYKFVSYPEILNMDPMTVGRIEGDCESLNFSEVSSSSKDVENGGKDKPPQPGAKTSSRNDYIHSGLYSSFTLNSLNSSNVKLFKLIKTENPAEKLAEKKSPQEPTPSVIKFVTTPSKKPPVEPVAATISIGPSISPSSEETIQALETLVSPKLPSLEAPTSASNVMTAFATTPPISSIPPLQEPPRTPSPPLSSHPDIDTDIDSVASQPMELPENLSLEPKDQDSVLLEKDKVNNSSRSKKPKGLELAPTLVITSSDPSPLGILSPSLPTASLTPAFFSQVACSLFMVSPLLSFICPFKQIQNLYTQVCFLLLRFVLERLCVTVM
# How it was run: as §1
# ETV2 = target: T4, ETV2 (Homo sapiens, UniProt O00321 1-342); conditions: protein: recombinant; tags: N-terminal GST; dsDNA, one strand shown
# T4 sequence: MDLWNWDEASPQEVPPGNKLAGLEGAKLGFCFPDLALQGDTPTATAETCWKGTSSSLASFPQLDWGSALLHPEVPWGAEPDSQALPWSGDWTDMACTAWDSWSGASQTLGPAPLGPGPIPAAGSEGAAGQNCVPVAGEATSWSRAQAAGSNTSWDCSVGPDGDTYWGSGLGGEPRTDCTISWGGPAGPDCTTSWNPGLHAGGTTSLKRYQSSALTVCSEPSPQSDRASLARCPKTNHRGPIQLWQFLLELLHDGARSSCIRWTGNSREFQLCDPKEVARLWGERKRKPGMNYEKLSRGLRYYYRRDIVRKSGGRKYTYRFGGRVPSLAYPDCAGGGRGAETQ
# How it was run: as §1
# ELF3 = target: T5, ELF3 (Homo sapiens, UniProt P78545 1-371); conditions: protein: recombinant; tags: N-terminal GST; dsDNA, one strand shown
# T5 sequence: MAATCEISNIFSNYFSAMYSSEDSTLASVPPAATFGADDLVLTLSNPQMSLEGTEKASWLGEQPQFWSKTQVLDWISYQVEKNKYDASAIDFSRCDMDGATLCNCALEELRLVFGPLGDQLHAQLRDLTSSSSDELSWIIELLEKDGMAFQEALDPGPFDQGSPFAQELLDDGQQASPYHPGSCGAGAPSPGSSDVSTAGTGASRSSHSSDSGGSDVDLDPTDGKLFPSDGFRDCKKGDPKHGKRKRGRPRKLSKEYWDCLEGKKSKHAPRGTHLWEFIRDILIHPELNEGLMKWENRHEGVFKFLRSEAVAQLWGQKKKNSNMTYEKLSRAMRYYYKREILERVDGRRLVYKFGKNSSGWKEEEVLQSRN
# How it was run: as §1
# CRX = CRX (Homo sapiens, UniProt O43186 1-299); conditions: protein: recombinant; tags: N-terminal GST; dsDNA, one strand shown
# How it was run: as §1
# ETV1 = ETV1 (Homo sapiens, UniProt P50549 1-477); conditions: protein: recombinant; tags: N-terminal GST; dsDNA, one strand shown
# How it was run: as §1
# Chain of HSF1 (Q00613 whole entry): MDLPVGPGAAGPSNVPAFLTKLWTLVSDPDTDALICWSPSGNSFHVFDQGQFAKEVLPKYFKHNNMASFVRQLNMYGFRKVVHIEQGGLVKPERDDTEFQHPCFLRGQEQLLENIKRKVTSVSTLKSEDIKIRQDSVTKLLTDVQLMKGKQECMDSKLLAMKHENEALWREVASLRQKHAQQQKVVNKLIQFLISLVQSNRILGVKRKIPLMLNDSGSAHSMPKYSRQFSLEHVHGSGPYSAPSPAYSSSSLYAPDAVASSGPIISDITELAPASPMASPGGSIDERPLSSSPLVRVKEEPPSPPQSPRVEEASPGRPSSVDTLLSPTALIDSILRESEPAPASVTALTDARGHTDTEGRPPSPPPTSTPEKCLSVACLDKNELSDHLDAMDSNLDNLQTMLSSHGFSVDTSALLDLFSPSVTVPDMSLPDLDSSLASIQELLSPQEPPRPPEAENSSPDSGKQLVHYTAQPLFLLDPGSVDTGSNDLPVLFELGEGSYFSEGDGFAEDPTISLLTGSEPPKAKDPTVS
# Chain of ETV5 (P41161 whole entry): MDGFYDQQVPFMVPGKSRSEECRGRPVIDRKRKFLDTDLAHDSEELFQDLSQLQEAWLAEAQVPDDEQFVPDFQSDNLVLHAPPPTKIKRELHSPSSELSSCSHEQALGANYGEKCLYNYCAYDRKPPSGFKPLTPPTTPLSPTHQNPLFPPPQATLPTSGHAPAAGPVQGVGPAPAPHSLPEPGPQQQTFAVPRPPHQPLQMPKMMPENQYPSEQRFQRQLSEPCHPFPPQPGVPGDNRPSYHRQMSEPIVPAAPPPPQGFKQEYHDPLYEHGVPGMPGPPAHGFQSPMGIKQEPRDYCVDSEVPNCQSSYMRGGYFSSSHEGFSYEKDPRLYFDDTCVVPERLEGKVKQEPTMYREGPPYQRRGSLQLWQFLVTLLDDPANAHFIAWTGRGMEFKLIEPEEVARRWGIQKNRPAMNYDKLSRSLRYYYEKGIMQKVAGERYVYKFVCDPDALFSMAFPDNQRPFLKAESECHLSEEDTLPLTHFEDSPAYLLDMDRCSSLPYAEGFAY
# Chain of CRX (O43186 whole entry): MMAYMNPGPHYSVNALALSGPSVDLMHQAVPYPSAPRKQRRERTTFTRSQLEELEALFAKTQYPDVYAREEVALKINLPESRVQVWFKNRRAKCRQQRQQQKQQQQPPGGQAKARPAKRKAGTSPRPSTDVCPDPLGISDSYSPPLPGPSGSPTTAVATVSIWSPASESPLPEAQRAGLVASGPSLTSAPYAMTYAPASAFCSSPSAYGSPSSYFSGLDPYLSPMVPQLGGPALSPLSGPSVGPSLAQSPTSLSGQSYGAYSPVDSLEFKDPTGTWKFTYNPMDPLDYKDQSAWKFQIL
# Chain of ELF4 (Q99607 whole entry): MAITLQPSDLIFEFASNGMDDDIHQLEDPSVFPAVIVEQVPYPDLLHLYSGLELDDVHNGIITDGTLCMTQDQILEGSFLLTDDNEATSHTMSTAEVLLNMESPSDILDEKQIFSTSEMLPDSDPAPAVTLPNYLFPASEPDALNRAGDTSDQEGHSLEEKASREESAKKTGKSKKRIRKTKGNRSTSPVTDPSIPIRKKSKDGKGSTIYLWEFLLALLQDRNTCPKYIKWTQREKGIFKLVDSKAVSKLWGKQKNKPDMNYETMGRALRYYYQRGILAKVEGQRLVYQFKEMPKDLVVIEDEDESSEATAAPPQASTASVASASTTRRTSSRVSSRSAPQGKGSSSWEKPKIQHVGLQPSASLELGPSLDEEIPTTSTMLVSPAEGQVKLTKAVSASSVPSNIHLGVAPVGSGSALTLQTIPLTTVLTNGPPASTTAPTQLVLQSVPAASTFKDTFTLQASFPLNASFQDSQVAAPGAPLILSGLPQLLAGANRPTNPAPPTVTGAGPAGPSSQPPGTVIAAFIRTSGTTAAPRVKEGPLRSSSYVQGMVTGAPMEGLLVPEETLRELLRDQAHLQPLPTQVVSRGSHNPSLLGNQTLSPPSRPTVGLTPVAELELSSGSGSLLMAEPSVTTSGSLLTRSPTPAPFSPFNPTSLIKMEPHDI
# Chain of ETV1 (P50549 whole entry): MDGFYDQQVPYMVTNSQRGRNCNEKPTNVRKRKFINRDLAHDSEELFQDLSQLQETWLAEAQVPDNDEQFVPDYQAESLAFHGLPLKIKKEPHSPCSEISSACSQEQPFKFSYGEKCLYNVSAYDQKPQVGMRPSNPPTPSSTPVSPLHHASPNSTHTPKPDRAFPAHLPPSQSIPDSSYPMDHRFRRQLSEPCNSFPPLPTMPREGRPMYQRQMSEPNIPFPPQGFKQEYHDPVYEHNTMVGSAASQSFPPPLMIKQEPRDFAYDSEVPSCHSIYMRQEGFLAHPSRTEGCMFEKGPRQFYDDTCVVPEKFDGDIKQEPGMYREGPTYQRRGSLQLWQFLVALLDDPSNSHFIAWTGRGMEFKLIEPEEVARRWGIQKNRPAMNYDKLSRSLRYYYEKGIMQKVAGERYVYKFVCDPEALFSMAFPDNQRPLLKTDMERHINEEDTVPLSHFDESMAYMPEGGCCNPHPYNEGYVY
sequence,measurement,setting,value
ACGATA,binding signal,FEV,"1.12 fold enrichment (6-mer frequency, TF over GST control)"
same,binding signal,ETV5,"1.16 fold enrichment (6-mer frequency, TF over GST control)"
same,binding signal,HSF1,"1.17 fold enrichment (6-mer frequency, TF over GST control)"
same,binding signal,SPIC,"1.38 fold enrichment (6-mer frequency, TF over GST control)"
same,binding signal,ELF4,"1.22 fold enrichment (6-mer frequency, TF over GST control)"
same,binding signal,ELK4,"1.18 fold enrichment (6-mer frequency, TF over GST control)"
same,binding signal,ETV2,"1.22 fold enrichment (6-mer frequency, TF over GST control)"
same,binding signal,ELF3,"1.04 fold enrichment (6-mer frequency, TF over GST control)"
same,binding signal,CRX,"1.26 fold enrichment (6-mer frequency, TF over GST control)"
same,binding signal,ETV1,"1.15 fold enrichment (6-mer frequency, TF over GST control)"
